DT40 TDP1 no CPT: qHTS for Inhibitors of human tyrosyl-DNA phosphodiesterase 1 (TDP1): qHTS in cells in absence of CPT; DT40 Tdp1-/- hTDP1 cells, no CPT, ATP luminescence, 48 h; Potency, µM (doses to about 46.2 µM), inactives show at the top dose activity change, negative = growth inhibition, usual class: inhibitors; actives 15% (n = 420,000); AID 686978, 2013; also: potency is read from the fitted curve at half-maximal effect; nearly all actives have a fitted effect of over 55% in size
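Chicken DT40 Tdp1-/- cells complemented with human TDP1, screened without camptothecin (DMSO vehicle only), 400 cells/well. Compounds pin-transferred, cells incubated at 37 °C for at least 48 hr. Growth read as ATP-dependent luminescence (CellTiter-Glo, 30 min at RT).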
HT1080NT lethal: kills 2HG-producing HT-1080-NT fibrosarcoma cells | Potency, µM (doses to about 46.1 µM), inactives show top-dose activity, negative = less viability, actives largely listed as cytotoxic | actives 1.6% (n = 360,000) | HT-1080-NT fibrosarcoma viability, CellTiter-Glo ATP luminescence, 48 h;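 also: NT is the 2HG producing partner of a matched IDH1 knockdown line; potency is read from the fitted curve at half-maximal effect; 0% = DMSO-treated cells and -100% = media-only wells without cells; nearly all actives have a fitted effect of over 55% in size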
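HT-1080-NT; 750 cells/well; 5% FBS RPMI; 48 h compound, 37 degrees C; CellTiter-Glo luminescence; curve fitting and curve-class assignment.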
HT1080 IDH1KD tx: toxicity to HT-1080 IDH1 knockdown cells (counter line). AID 686971. HT-1080 IDH1 knockdown viability, ATP luminescence, 48 h. actives 2% (n = 360,000). Potency, µM (top dose mostly 46.1 µM), without a hit: at the top dose activity, negative = toxicity, usual class: cytotoxic;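 also: potency is read from the fitted curve at half-maximal effect; 0% = DMSO wells and -100% = cell-free medium wells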
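Luminescent ATP read-out (CellTiter-Glo, 10 min at room temperature) after 48 h compound exposure at 37 °C gave viability of IDH1-knockdown HT-1080 cells. Activity was normalised to DMSO and cell-free wells, then fitted as concentration-response curves.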
12-LOX inh: ALOX12 (human) lipoxygenase inhibition; AID 1671190; P18054; actives 1.1% (n = 580,000); purified 12hLO, xylenol orange hydroperoxide absorbance; Potency, µM (top dose mostly 108 µM), without a hit: at the highest dose activity change, negative = inhibition, usual class: inhibitors; also: potency is read from the fitted curve at half-maximal effect
Target sequence (P18054 whole entry, looked up): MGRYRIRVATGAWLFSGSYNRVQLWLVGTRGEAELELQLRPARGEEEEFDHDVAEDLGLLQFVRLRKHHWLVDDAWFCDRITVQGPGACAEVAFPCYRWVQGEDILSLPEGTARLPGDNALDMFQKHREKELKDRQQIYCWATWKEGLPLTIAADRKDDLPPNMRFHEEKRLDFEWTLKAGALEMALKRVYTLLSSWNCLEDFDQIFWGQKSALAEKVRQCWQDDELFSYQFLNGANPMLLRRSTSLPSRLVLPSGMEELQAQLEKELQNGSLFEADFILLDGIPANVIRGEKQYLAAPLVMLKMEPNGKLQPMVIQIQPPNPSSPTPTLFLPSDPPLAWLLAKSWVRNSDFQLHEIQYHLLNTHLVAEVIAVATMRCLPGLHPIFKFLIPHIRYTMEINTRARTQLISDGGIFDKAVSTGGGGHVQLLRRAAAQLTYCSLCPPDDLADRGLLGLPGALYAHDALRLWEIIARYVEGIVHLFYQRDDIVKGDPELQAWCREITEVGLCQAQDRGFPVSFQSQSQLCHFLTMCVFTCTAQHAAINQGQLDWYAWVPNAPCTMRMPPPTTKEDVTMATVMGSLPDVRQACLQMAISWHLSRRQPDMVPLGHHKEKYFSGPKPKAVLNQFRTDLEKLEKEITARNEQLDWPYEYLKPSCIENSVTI
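Purified human 12hLO (150 nM final) in 25 mM Hepes, 0.01% Triton X-100, pH 7.0 was preincubated 15 min at room temperature with compound. Then 40 uM arachidonic acid was added, 30 min. Hydroperoxide was read by Fe-XO absorbance ratio 573/405 nm.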
IL-1B inflam inh: blocks inflammasome-driven IL-1 beta release; actives 4.7% (n = 360,000); activity change, % at 57.5 µM; THP-1 LPS/ATP IL-1B secretion, AlphaLISA, 16 h; hits give low values; in the data active = activity change below about -50%; inconclusive = mostly about -30% to -49%
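Secreted IL-1B measured by AlphaLISA bead assay after 16 h compound exposure of THP-1 cells; compounds (final up to 57.5 uM) added 1 h before LPS (250 ng/mL) and ATP (1.25 mM) stimulation; lower signal means less secretion.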
DT40 TDP1 CPT: DT40-hTDP1 cell growth loss with CPT. chicken DT40 Tdp1-/-;hTDP1 cells + 20 nM CPT, ATP luminescence, 48 h. Potency, µM (highest dose often 46.2 µM), for the others: at the top dose activity change, negative = growth inhibition, hits mostly inhibitors. actives 12% (n = 420,000). AID 686979; also: potency is read from the fitted curve at half-maximal effect; nearly all actives have a fitted effect of over 55% in size
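Chicken DT40 Tdp1-/- cells complemented with human TDP1, 400 cells/well, exposed to compounds plus 20 nM camptothecin for at least 48 h at 37 C; viability read as ATP content by CellTiter-Glo luminescence.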
* marks the source's active call; other numbers are inactive results; ? = inconclusive; / = no result given; [ ] = dose if it differs, or a comment. This is one part of a sample in which hits are shown more often than they occur. Unless noted, calls follow the shape of the dose curve; as a rule, active = well fitted curve in the direction sought with a large enough effect; inconclusive = small, poorly fitted or top-dose-only effect, or another doubt; inactive = no such curve, though single readings can be large; an effect the other way counts as inactive or inconclusive. Unless noted, % is scaled to controls: 0 for no effect and ±100 for the full control effect.

SMILES	DT40 TDP1 no CPT	HT1080NT lethal	HT1080 IDH1KD tx	12-LOX inh	IL-1B inflam inh	DT40 TDP1 CPT
Cn1cc(C(=O)NCc2ccc(F)cc2)c(=O)c2cc(S(=O)(=O)N3CCCCC3)ccc21	16.4µM*	-0.3%	-4.3%	-25.1%	?	23.1µM*
C/C=C/c1ccc(OCC(=O)N2CCc3cc(OC)c(OC)cc3C2)c(OC)c1	23.1µM*	-8.2%	-0.1%	0.7%	?	?
CSc1ccc(CNC(=O)C2CCN(c3nnc(-n4cccc4CNc4ccc(C)cc4)s3)CC2)cc1	16.4µM*	/	/	-1.1%	/	?
CCCCn1c2ccccc2c2nnc(SCCN3CCCCC3)nc21	16.4µM*	-2.8%	0.5%	0.0%	-9.7	?
COc1ccc2nc(COC(=O)c3cccc([N+](=O)[O-])c3)c(C(C)=O)[n+]([O-])c2c1	-8.2%	-1.9%	0.3%	0.0%	0.0	-4.4%
CC1CN(C)C(C)CC1OC(=O)C(c1ccccc1)c1ccccc1 (configuration not stated)	23.1µM*	-13.9%	-10.0%	140.3%	?	?
COc1cc(CNC(=O)Nc2nc(C(N)CCc3ccccc3)cs2)cc(OC)c1OC (configuration not stated)	?	?	?	-0.2%	-54.0*	?
CN1C(=O)C(C)(C)c2cc(S(=O)(=O)N3CCCC(C(=O)Nc4ccc(Cl)cc4)C3)ccc21 (configuration not stated)	18.4µM*	-20.1%	-6.5%	-4.3%	-12.1	?
COc1ccc(N2CCN(C(=O)Cc3csc(NC(=O)Nc4ccccc4OC)n3)CC2)cc1	16.4µM*	-10.6%	-11.1%	?	-18.5	16.4µM*
CCOc1ccc2cc(/C=C/C(=O)c3ccco3)c(Cl)nc2c1	20.6µM*	-18.2%	8.9%	-19.7%	?	?
Cc1cccc(COC[C@H](CC(C)C)N2CCN(C(=O)c3ccc(C(F)(F)F)cc3)CCC2=O)c1	16.4µM*	-23.6%	?	-4.7%	?	?
Cc1ccc2nc(N3CCN(C(=O)c4ccco4)CC3)c3nncn3c2c1	16.4µM*	7.6%	12.4%	-1.9%	-8.8	?
Clc1cccc(Cc2c(-c3cccc(Br)c3)nc3c4ccccc4ccn23)c1	-20.9%	14.6%	5.0%	17.3%	34.4	-29.0%
Cc1ccc2nc(-c3ccco3)c(CC3CCCCC3)n2c1	10.3µM*	?	?	/	-16.9	13µM*
Cc1ccc(C(=O)c2ccccc2C(=O)OCC(=O)Nc2cccc([N+](=O)[O-])c2)cc1	?	0.8%	0.3%	-25.7%	-4.6	18.4µM*
c1ccc2c3c(cnc2c1)CCCC3	/	/	/	-28.0%	/	/
CC(C)(C)n1nnnc1C(c1cccs1)N1CCN(c2ccccc2)CC1 (configuration not stated)	?	1.6%	-0.1%	0.0%	-11.9	-10.5%
CCSc1ncc(Cl)c(C(=O)Nc2sc3c(c2C(=O)NCCCOC)CCCC3)n1	?	/	/	7.3%	/	?
COc1cccc(C2CC(c3cccs3)=NN2C(=O)CSc2nc3ccccc3o2)c1OC (configuration not stated)	23.1µM*	11.7%	0.7%	9.8%	-5.0	25.9µM*
Cc1ccc(C(=O)COc2ccccc2N2C(=O)c3ccccc3C2=O)cc1	1.9%	-1.7%	15.8%	-9.8%	22.4	6.0%
O=C(C[C@@H]1CC=CCCC(=O)O[C@H](c2ccccc2)CNC1=O)NCc1ccc(Cl)cc1	/	/	/	1.0%[57.4 µM]	/	/
CN(C)S(=O)(=O)c1ccc(-c2nc(C#N)c(NCCN3CCOCC3)o2)cc1	/	/	/	-5.7%	/	/
C=CCN1CC2(CCC1=O)CCN(C(=O)C1CC=CCC1)CC2 (configuration not stated)	/	/	/	12.6%	/	/
Clc1ccc(-c2nc3c4ccccc4ccn3c2Cc2cccc(Cl)c2)cc1	7.31µM*	0.7%	0.5%	0.0%	53.3	?
COc1cc(/C=N/Nc2ccccc2C(F)(F)F)ccc1O	?	2.5%	2.5%	?	-8.1	-1.9%
SMILES	DT40 TDP1 no CPT	HT1080NT lethal	HT1080 IDH1KD tx	12-LOX inh	IL-1B inflam inh	DT40 TDP1 CPT
Cc1cccc(NC(=O)COc2nsnc2N2CCOCC2)c1	-11.2%	-3.0%	-5.9%	0.0%	-2.0	-8.0%
O=C(COc1ccc(-c2ccccc2)cc1)N/N=C/c1ccccc1Br	?	-0.7%	0.6%	-2.0%	-9.2	-3.8%
CC1CCCC(NC(=O)c2cc3c(Cl)nc4ccccc4c3s2)C1C (configuration not stated)	/	/	/	-52.1%	/	/
COc1ccc(CCNC(=O)CSc2nnc(-c3ccccc3)c3ccccc23)cc1OC	?	9.2%	7.2%	-13.3%	0.0	16.4µM*
Cc1ccc2nc(-c3ccc(NC(=O)CN4C(=O)NC(C)(c5ccc(OC(F)F)cc5)C4=O)cc3)sc2c1 (configuration not stated)	23.1µM*	?	?	-2.6%	-4.7	14.6µM*
O=C(Nc1nn[nH]n1)c1cccc(S(=O)(=O)N2CCCCCC2)c1	/	/	/	10µM*	/	/
COc1cc(C(=O)NCC(c2cccs2)N(C)C)cc(Cl)c1OC(C)C (configuration not stated)	20.6µM*	-7.1%	-17.6%	-25.0%	-6.2	?
Cc1cc(C)n(-c2cc(C(C)(C)C)nc3c(-c4ccccc4)cnn23)n1	?	?	?	-1.8%	/	-21.1%
O=C(COC(=O)c1ccc2ccccc2n1)NC1CC1	/	/	/	-13.5%	/	/
COCCCNc1nc2c([S+](=O)([O-])c3cc(OC)ccc3OC)nnn2c2ccccc12	/	/	/	6.5%[6.33 µM]	/	/
COc1ccc(SC(C)C(=O)NC(C)(C)C)cc1 (configuration not stated)	/	/	/	33.7%	/	/
COCCO[C@H]1C(=O)N(C2CCN(C(=O)C3CC=CC3)CC2)[C@H]1c1ccncc1	/	/	/	35.4%	/	/
COc1cc(NC(=O)Nc2nc(C(N)C3CCCCC3)cs2)cc(OC)c1OC (configuration not stated)	23.1µM*	-76.7%	20.6µM*	-16.7%	-6.2	16.4µM*
COc1ccc2oc(-c3ccc(NC(=O)CC(C)C)cc3)nc2c1	/	/	/	3.2%	/	/
Cc1nn(CCCC(=O)NCc2ccc(OC(C)C)cc2)c(=O)c2c1sc1ccccc12	?	/	/	-0.1%	/	?
CCc1ccc(C2C(C#N)=C(N)OC3=C2C(=O)CC(C)(C)C3)cc1 (configuration not stated)	/	/	/	-62.3%	/	/
COC(=O)N(C)C[C@H]1OCc2cn(nn2)CCCC(=O)N([C@H](C)CO)C[C@@H]1C	/	/	/	-50.7%	/	/
CCc1cccc(CC)c1NC(=O)C(C)Sc1ccccc1 (configuration not stated)	/	/	/	-41.3%	/	/

Source: PubChem BioAssay (National Center for Advancing Translational Sciences (NCATS))
